Bioassay records: PubChem BioAssay, The Scripps Research Institute Molecular Screening Center
HTR5A inv ctr – counter-screen for OPRM1-OPRD1 inverse agonists: human HTR5A inverse agonism; 0.083% of 340,000 active; HTR5A cell line, luminescence; inhibition, % at 9.3 µM; P47898; AID 504634; in the data active means inhibition mostly above about 23%, no sharp cut-off; inactive means mostly below about 18%;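 further: 0% = cells with DMSO and 100% = no-cell wells with DMSO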
MOR-DOR inv ag – inverse agonist of human OPRM1-OPRD1 heterodimerization. P35372+P41143. cell-based MOR-DOR heterodimer luminescence, inverse agonism. inhibition, % at 9.3 µM. 0.21% of 340,000 active; in the data active means inhibition above about 22%, passing the limit was not always enough;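 further: 0% = cells with DMSO and 100% = wells without cells with DMSO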
MOR-DOR ag – OPRM1-OPRD1 heterodimerization agonism; activation, % at 9.3 µM; AID 504326; 0.3% of 340,000 active; cells, luminescence; P35372+P41143; in the data active means activation above about 18%;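 further: 0% = vehicle-treated cells and 100% = reference agonist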
HTR5A ag ctr – counter-screen for OPRM1-OPRD1 agonists: human HTR5A agonism | activation, % at 9.3 µM | HTR5A agonist assay, luminescence, cell-based | 0.61% of 340,000 active | P47898; in the data active means activation mostly above about 9.5%, no sharp cut-off; inactive means mostly below about 7.6%;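 further: 0% = cells with vehicle only and 100% = reference agonist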
m5-HT2A agonist – agonists of mouse serotonin 5-HT2A receptor (HTR2A); P35363; activation, % at 7.6 µM; 0.66% of 360,000 active; CHO-K1 mHTR2A beta-arrestin complementation, luminescence; percent of 30 µM serotonin response;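 active means activation above a run cutoff, the mean activation of all tested compounds plus 3 SD, cut at about 14% in these data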;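 further: 0% = plate median of compound wells and 100% = 30 µM serotonin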
Target sequence (P35363 whole entry, looked up): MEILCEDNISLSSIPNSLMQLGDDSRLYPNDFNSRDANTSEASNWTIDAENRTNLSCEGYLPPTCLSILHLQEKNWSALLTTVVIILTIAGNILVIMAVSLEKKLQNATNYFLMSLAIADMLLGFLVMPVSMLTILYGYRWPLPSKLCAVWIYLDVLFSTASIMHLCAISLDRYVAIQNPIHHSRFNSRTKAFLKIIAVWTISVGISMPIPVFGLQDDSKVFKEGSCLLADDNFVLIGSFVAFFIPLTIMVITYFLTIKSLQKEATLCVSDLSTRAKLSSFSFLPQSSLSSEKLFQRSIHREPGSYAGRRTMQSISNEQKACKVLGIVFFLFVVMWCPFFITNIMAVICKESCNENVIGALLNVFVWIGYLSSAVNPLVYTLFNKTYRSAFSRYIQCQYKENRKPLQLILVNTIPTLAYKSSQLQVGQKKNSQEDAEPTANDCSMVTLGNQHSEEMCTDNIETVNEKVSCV
HGIII-sPLA2 inh – Inhibits HGIII-sPLA2 liposome hydrolysis, primary screen; Q9NZ20; 0.56% of 370,000 active; QFRET BODIPY PC-A2 liposome hydrolysis, fluorescence; inhibition, % at 12.2 µM;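 active means inhibition above mean plus 3 SD of compounds lying within the high and low control bounds, cut at about 19% in these data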;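 further: 0% = median of test compound wells and 100% = no enzyme DMSO wells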
OPRM1 ag – activates human mu opioid receptor in HTR2A counterscreen. activation, % at 9.3 µM. U2OS OPRM1 beta-arrestin PathHunter, luminescence; DMSO 0%, DAMGO 9.3 µM 100%. 5.3% of 2,300 active. shares compounds with m5-HT2A agonist;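 active means mean activation above the mean of DMSO-only wells plus 3 SD, cut at about 0.5% in these data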
HTR2A ag conf – mouse HTR2A agonism confirmed; 19% of 2,300 active; shares compounds with m5-HT2A agonist; activation, % at 7.6 µM; CHO-K1 PathHunter beta-arrestin recruitment, luminescence; DMSO 0%, 30 µM serotonin 100%;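 active means mean activation across triplicates above the hit threshold derived in the original primary screen, cut at about 15% in these data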
* = called active by the depositor; · = no result given. Most compounds without a hit are left out; they make up all but 2.2% or so of the library.

SMILES	HTR5A inv ctr	MOR-DOR inv ag	MOR-DOR ag	HTR5A ag ctr	m5-HT2A agonist	HGIII-sPLA2 inh	OPRM1 ag	HTR2A ag conf
COc1ccccc1N1CCN(C(=O)c2cccc(NC3=NC4CS(=O)(=O)CC4S3)c2)CC1 (stereo not given)	19	2	0	-6	24*	-3	-1	-3
CCOC(=O)N1CCC(NC(=O)CCS(=O)(=O)c2ccc3c(c2)CCN3C(C)=O)CC1	-14	-1	0	0	6	2	·	·
NC(=O)CC(NC(=O)c1ccccc1)c1ccc(NC2CCCCCCC2)c([N+](=O)[O-])c1 (stereo not given)	9	-3	0	2	19*	1	0	-2
Cc1cccc(C)c1NC(=O)c1sc(N)nc1-c1ccccc1	-3	-10	2	1	19*	-4	0	-2
O=C(NCc1ccc(Cl)cc1)OCCN1C(=O)CCC12CCC(c1ccccc1)CC2 (stereo not given)	·	·	·	·	·	1	·	·
Cc1cc(=O)[nH]c(SCc2cccc3ccccc23)n1	-19	15	-3	5	2	-21	·	·
Cc1[nH]c2ccccc2c1CC(=O)Nc1ccc(Nc2cccnc2)c(-c2ccc(Oc3ccccc3)cc2)c1	·	·	·	·	·	-4	·	·
COc1ccc(-c2cc(C(=O)NC3CCCC3)no2)cc1	-14	-5	1	5	25*	4	0	-4
O=C(c1ccc(-c2ccc([N+](=O)[O-])cc2)o1)N1CCCCCCC1	-18	-17	4	6	15*	8	-1	-6
COC(=O)c1ccc(SCC(=O)NC2CCCC2)c([N+](=O)[O-])c1	2	9	-2	0	1	-2	·	·
COc1ccc(C(C(=O)NC2CCCC2)N(Cc2ccccc2)C(=O)c2snc(C(N)=O)c2N)cc1OC (stereo not given)	-20	2	0	10	16*	6	-1	-1
CC(C)(C)N=C1SCC(C)(/C=N/O)S1 (stereo not given)	-12	3	-1	-4	17*	-5	-1	-2
Clc1cc(Cl)cc(CNC2CCC23CCCCC3)c1 (stereo not given)	·	·	·	·	·	2	·	·
Cc1csc2c(N3CCN(C(=O)Nc4ccc(OC(F)(F)F)cc4)CC3)ncnc12	13	4	-1	6	14*	-6	0	1
O=c1c(-c2ccco2)nc2ccccc2n1C(c1ccccc1)c1nc2ccccc2[nH]1 (stereo not given)	·	·	·	·	-2	0	·	·
C=CCOC(=O)COc1ccc2c3c(c(=O)oc2c1)CCCC3	·	·	·	·	16*	1	-1	-3
CC(=O)N1CCc2cc(C(=O)CN3CCN(c4cccc(Cl)c4)CC3)ccc21	-40	3	0	-2	25*	3	-1	90*
C[C@H](CO)N1C[C@H](C)[C@H](CN(C)Cc2ccc(-c3ccccc3)cc2)Oc2ccc(NS(=O)(=O)c3ccccc3)cc2CC1=O	-23	-24	4	14*	16*	·	0	28*
CC(C)(C)OC(=O)n1ccc2ccc(-c3ccc4cc[nH]c4c3)cc21	·	·	·	·	·	-45	·	·
CC(=O)Nc1ccc(NC(=O)c2cc(-n3cnnc3)ccc2Cl)cc1	-9	7	-1	-4	16*	3	0	-4
CC(C)c1ccc(NC(=O)Nc2nc(C(N)C3CCCCC3)cs2)cc1 (stereo not given)	·	·	·	·	1	7	·	·
CC1=C/C(=C(/c2cc(C)c(O)c(Br)c2)c2ccccc2S(=O)(=O)O)C=C(Br)C1=O	21	20	-4	-5	-3	-13	·	·
CC(C)(C)OC(=O)N1CCC[C@@H]1C(=O)N1CCC[C@H]1C(=O)NCc1ccccc1	·	·	·	·	·	2	·	·
CCOC(=O)c1cnc(SCC(=O)OC)nc1N	-43	0	0	-1	26*	2	-1	-3
CCCCCCCCN1C(=O)[C@@H](CC(=O)N2CCOCC2)C[C@@]2(C(=O)OC)C1=C[C@H](C(C)C)O[C@@H]2C1CC1	·	·	·	·	·	-2	·	·
SMILES	HTR5A inv ctr	MOR-DOR inv ag	MOR-DOR ag	HTR5A ag ctr	m5-HT2A agonist	HGIII-sPLA2 inh	OPRM1 ag	HTR2A ag conf
Cc1ccc(S(=O)(=O)CCc2ccccn2)cc1	-14	13	-2	5	-1	6	·	·
Cc1cnc(=O)[nH]c1SCC(=O)Nc1nccs1	-2	9	-1	1	15*	0	-1	-3
O=C(C1=C(O)C(=O)N(Cc2ccco2)C1c1cccc(O)c1)c1ccco1 (stereo not given)	12	12	-2	3	17*	4	0	-5
COc1ccc(CC2(CO)CCN(Cc3cc4ccccc4o3)CC2)cc1	8	2	0	-1	40*	-19	-1	66*
Cc1ccc(C)c(C(=O)c2ccccc2NC(=O)c2ccccn2)c1	-8	-15	3	2	0	12	·	·
O=C(Nc1ccon1)c1ccc(N2CCCCC2)c([N+](=O)[O-])c1	12	9	-1	-3	-6	0	·	·
CS(=O)(=O)c1ccc(NS(=O)(=O)c2ccc(Cl)c(C(=O)NCc3ccco3)c2)cc1	-5	7	-2	4	19*	-8	0	-1
CN(C)[C@H]1CCN(c2cccc3c2S(=O)(=O)N2CC[C@@H](C2)O3)C1	·	·	·	·	·	-1	·	·
CC(OC(=O)c1ccccc1Br)C(=O)Nc1nc(-c2cccc([N+](=O)[O-])c2)cs1 (stereo not given)	5	-7	1	-3	17*	-7	0	-4
COc1ccc(CC(=O)N[C@@H]2c3cc(OC)c(OC)cc3C[C@H]2O)cc1	13	17	-4	-4	18*	-1	-1	-3
CC1(C)Oc2ccc(C(=O)NC3CCCC3)cc2NC1=O	·	·	·	·	·	3	·	·
CN1CCN(S(=O)(=O)c2ccc(C(F)(F)F)cc2)C(c2ccccc2)C1 (stereo not given)	-10	2	-1	4	15*	5	0	-1
COC(=O)c1cc(-c2ccc(Cl)s2)c(=O)n2c1CCC2	·	·	·	·	·	0	·	·
O=C(N/N=C/c1cccc(Oc2ccccc2)c1)c1cc[n+]([O-])cc1	9	14	-3	-3	-5	8	·	·
Brc1ccc(-c2csc(N3CCNCC3)n2)cc1	·	·	·	·	·	18	·	·
COc1cccc(CO[C@H]2C=C[C@@H](c3ccccc3)O[C@@H]2CO)c1	·	·	·	·	·	7	·	·
CC(=O)NCc1ccc2[nH]c(C)cc2c1	-2	1	0	1	17*	-1	-1	0
O=C(NC(=S)Nn1cnc2c(cnn2-c2ccccc2)c1=O)c1ccc(Cl)cc1	6	19	-4	-2	42*	10	0	0
CC(=O)N1c2ccccc2C(C)=NCC1C(=O)NC1CCCCC1 (stereo not given)	·	·	·	·	·	-2	·	·
